Bioassay records: PubChem BioAssay, several laboratories
TIM10 inh – growth inhibitors of isogenic TIM10 control yeast, primary screen, counter-screen for tim10-1 yeast inhibitor project, luminescence, uHTS. S. cerevisiae TIM10 strain growth, BacTiter-Glo luminescence, 24 h. 1.4% of 330,000 active. inhibition, % at 10 µM;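 active = inhibition of 40% or more at the single tested concentration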;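 note: wild-type TIM10 isogenic control strain grown at permissive 25 °C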
tim10-1 inh – growth inhibitors of tim10-1 mutant yeast, primary screen, luminescence, uHTS | S. cerevisiae tim10-1 ts strain growth, BacTiter-Glo, 24 h | inhibition, % at 20 µM | 2.2% of 330,000 active;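 active = inhibition of at least 40%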;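 note: mutant grown at 25 °C; 0% = DMSO wells with yeast and 100% = wells holding no yeast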
tim23-1 inh – growth inhibitors of tim23-1 mutant yeast, primary screen, luminescence, uHTS; inhibition, % at 20 µM; AID 463212, 2010; 1.3% of 330,000 active; S. cerevisiae tim23-1 growth, BacTiter-Glo luminescence, 24 h;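 active = growth inhibition of the mutant yeast at or above 50%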;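 note: temperature-sensitive mutant grown at 25 °C; plate controls were DMSO-treated mutant yeast for no effect and medium wells lacking yeast for full effect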
NALP3 yeast inh – NALP3 inflammasome inhibitors in reconstituted yeast, primary screen, luminescence, uHTS; 0.39% of 330,000 active; Yeast reconstituted NLRP3/ASC/caspase-1, beta-gal luminescence, 24 h; inhibition, % at 10 µM;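 active = inhibition of 50% or more; inactive = inhibition below 50%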;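 note: plate controls were induced DMSO wells for no effect and uninduced yeast grown without galactose for full effect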
SKKanGAS inh – S. pyogenes SKKanGAS growth inhibitors in kanamycin, primary screen, streptokinase expression inhibitor project, SKKanGAS strain, BacTiter-Glo luminescence; 6 h; inhibition, % at 7.5 µM; 1.3% of 300,000 active;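 active = mean replicate score, as percent of positive control median, at least 50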;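 note: strain carries kanamycin resistance gene driven by streptokinase promoter and grows in 40 µg/ml kanamycin; loss of luminescence reflects streptokinase promoter inhibition or plain growth inhibition; 0% = median of DMSO wells and 100% = positive control at its reference dose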
PfHsp90 set2 – growth inhibition of PfHsp90-expressing yeast, primary screen, antimalarial PfHsp90 inhibitor project, S. cerevisiae, BacTiter-Glo luminescence, single point, set 2. AID 504621, 2011. 0.32% of 310,000 active. BacTiter-Glo ATP, 48 h; yeast lacking PDR1 and PDR3 efflux regulators. inhibition, % at 9.4 µM;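 active = every replicate shows inhibition above about 80%, whatever the replicate mean, limit read from the data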;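 note: 0% = DMSO neutral controls and 100% = 20 µM radicicol positive controls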
TIM10 conf – growth inhibitors of wild-type TIM10 yeast, confirmation, counter-screen for tim10-1 synthetic lethality project, single concentration, luminescence, S. cerevisiae; shares compounds with TIM10 inh; S. cerevisiae tim10 strain growth, BacTiter-Glo luminescence, 24 h; inhibition, % at 10 µM; 63% of 4,600 active; AID 463215, 2010;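 active = inhibition of yeast growth at or above a set limit in either of two replicates at 10 µM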;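 note: this counterscreen used the strain with wild-type TIM10; 0% = yeast with DMSO and 100% = medium wells lacking yeast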
Numbers without * were called inactive. In the library only some 4.5% were active in any assay of this set; here they are far more common.

`CCOc1ccccc1/C=N/n1c(C2CCCCC2)n[nH]c1=S` gave TIM10 inh 43*, tim10-1 inh 13, tim23-1 inh 37, NALP3 yeast inh 23, SKKanGAS inh 1, PfHsp90 set2 -36 and TIM10 conf 50*.
Screening CC(=O)c1sc(N/N=C\c2cccc(Br)c2)nc1C returned TIM10 inh 41*, tim10-1 inh 37, tim23-1 inh 44, NALP3 yeast inh -28, SKKanGAS inh 13, PfHsp90 set2 -27 and TIM10 conf -11.
`COc1cc(C(=O)NCC(c2ccc(F)cc2)N2CCOCC2)ccc1OCc1ccccc1Cl` (configuration not stated) gave TIM10 inh 29, tim10-1 inh 25, tim23-1 inh 28, NALP3 yeast inh 17, SKKanGAS inh 2 and PfHsp90 set2 -68.
Screening COc1ccc(CNC(=S)N/N=C(\C)c2ccc(OC)cc2)cc1 returned TIM10 inh 44*, tim10-1 inh 34, tim23-1 inh -11, NALP3 yeast inh 7, SKKanGAS inh 38, PfHsp90 set2 -5 and TIM10 conf 44*.
`Clc1ccc(OCc2nc(-c3ccccn3)n[nH]2)cc1` gave TIM10 inh 14, tim10-1 inh 21, tim23-1 inh 48, NALP3 yeast inh 25, SKKanGAS inh 4 and PfHsp90 set2 -10.
For CCOC(=O)c1cnc(-n2nc(C)cc2C)nc1NCc1ccccc1 the results were TIM10 inh 43*, tim10-1 inh 36, tim23-1 inh 40, NALP3 yeast inh 24, SKKanGAS inh 89*, PfHsp90 set2 4 and TIM10 conf 39*.
For O=C1c2ccccc2C(=O)C1c1nccc2ccccc12 the results were TIM10 inh 49*, tim10-1 inh 6, tim23-1 inh 21, NALP3 yeast inh 15, SKKanGAS inh -3, PfHsp90 set2 12 and TIM10 conf 47*.
`CCOc1ccc(S(=O)(=O)N2CCC(C(=O)N3CCN(Cc4ccccc4)CC3)CC2)cc1` gave TIM10 inh 5, tim10-1 inh 9, tim23-1 inh 6, NALP3 yeast inh 16, SKKanGAS inh 14 and PfHsp90 set2 10.
`Cc1ccc(S(=O)(=O)N[C@@H](CC(C)C)C(=O)N2CCC(C(=O)N[C@H](C(=O)O)C(C)C)CC2)cc1` gave TIM10 inh 8, tim10-1 inh -1, tim23-1 inh -1, NALP3 yeast inh 2, SKKanGAS inh 6 and PfHsp90 set2 3.
For O=C(O)c1cc(S(=O)(=O)Nc2cccc(Oc3ccccc3)c2)ccc1Br the results were TIM10 inh -3, tim10-1 inh 11, tim23-1 inh 18, NALP3 yeast inh 0, SKKanGAS inh 9 and PfHsp90 set2 -18.
For CCCCCCCC[n+]1cccc(C(=O)N(CC)CC)c1 the results were TIM10 inh -3, tim10-1 inh -4, tim23-1 inh 19, NALP3 yeast inh 8, SKKanGAS inh 4 and PfHsp90 set2 -10.
Screening O=[N+]([O-])c1ccc(NC(=S)NCc2ccc(F)cc2)cc1 returned TIM10 inh 42*, tim10-1 inh 36, tim23-1 inh 41, NALP3 yeast inh 44, SKKanGAS inh 41, PfHsp90 set2 -2 and TIM10 conf 42*.
COc1ccc(OC)c(/C=C/C(=O)c2ccc(Cl)cc2)c1 was read as TIM10 inh 45*, tim10-1 inh 36, tim23-1 inh 40, NALP3 yeast inh -9, SKKanGAS inh -23, PfHsp90 set2 -6 and TIM10 conf 32*.
Screening COc1cc2c(cc1OC)CN(C(=O)c1ccc([N+](=O)[O-])o1)CC2 returned TIM10 inh 68*, tim10-1 inh 35, tim23-1 inh 31, NALP3 yeast inh 6, SKKanGAS inh 6, PfHsp90 set2 27 and TIM10 conf 75*.
O=C(CCc1nc2ccccc2s1)Nc1ccccc1 was read as TIM10 inh 47*, tim10-1 inh 12, tim23-1 inh 37, NALP3 yeast inh 44, SKKanGAS inh 1, PfHsp90 set2 2 and TIM10 conf 1.
`O=C(NNC(=O)c1ccc2[nH]c(=O)c(=O)[nH]c2c1)c1cccc(Br)c1` gave TIM10 inh 16, tim10-1 inh -1, tim23-1 inh 16, NALP3 yeast inh 19, SKKanGAS inh 0 and PfHsp90 set2 -8.
For CCN(CC)c1ccc(/C=N/NC(=S)NCc2ccccc2)c(O)c1 the results were TIM10 inh 41*, tim10-1 inh 23, tim23-1 inh 28, NALP3 yeast inh 19, SKKanGAS inh 64*, PfHsp90 set2 1 and TIM10 conf -32.
Screening O=[N+]([O-])c1ccc(O)c(/C=N/n2cnc3ccccc32)c1 returned TIM10 inh 41*, tim10-1 inh 29, tim23-1 inh 37, NALP3 yeast inh 27, SKKanGAS inh 10, PfHsp90 set2 -34 and TIM10 conf 66*.
For CCC(=O)Nc1nc2c(s1)COc1ccccc1-2 the results were TIM10 inh -11, tim10-1 inh 13, tim23-1 inh 21, NALP3 yeast inh 41, SKKanGAS inh -12 and PfHsp90 set2 10.
O=C1CC[C@@H](OCc2ccccc2)CCN1CC[C@H](Sc1ccccc1)c1ccccc1 was read as TIM10 inh 12, tim10-1 inh 26, tim23-1 inh 19, NALP3 yeast inh 4, SKKanGAS inh 18 and PfHsp90 set2 15.
For CCC(=O)N1CCc2cc(Br)cc(S(=O)(=O)CCC(=O)N(CC)CC)c21 the results were TIM10 inh 6, tim10-1 inh 5, tim23-1 inh 2, NALP3 yeast inh 2, SKKanGAS inh -8 and PfHsp90 set2 22.
`COC(=O)c1ccc(NC(=O)CN2C(=O)NC3(CCC(C)CC3)C2=O)cc1` (configuration not stated) gave TIM10 inh 4, tim10-1 inh -7, tim23-1 inh -2, NALP3 yeast inh 7 and PfHsp90 set2 4.
For CC(C)(C)c1ccc(C(=O)NC(=S)NCc2cccnc2)cc1 the results were TIM10 inh 41*, tim10-1 inh 38, tim23-1 inh 45, NALP3 yeast inh 20, SKKanGAS inh -1, PfHsp90 set2 9 and TIM10 conf 30*.
`CCOC(=O)N1CCN(C(=O)c2ccc3c(c2)sc2nc(-c4ccc(OC)cc4)cn23)CC1` gave TIM10 inh 50*, tim10-1 inh 18, tim23-1 inh 16, NALP3 yeast inh 18, SKKanGAS inh 45, PfHsp90 set2 -18 and TIM10 conf 44*.
For CCCC(=O)Nc1cccc(-c2nc3ccccc3o2)c1 the results were TIM10 inh 47*, tim10-1 inh 25, tim23-1 inh -8, NALP3 yeast inh 40, SKKanGAS inh -1, PfHsp90 set2 -2 and TIM10 conf 12.
